The values that follow come from PubChem BioAssay (EPA / NIEHS).

Several values for one entry are separate records, joined by “and”; a condition that tells them apart may be missing. Equal entries are not always repeated. Inconclusive results are not listed. Activity calls are given as the source filed them. The calls were made as follows: active = hit-call score of the fitted dose curve at least 0.9, where 1 is the maximum; inconclusive = response in the unintended direction; inactive = score below 0.9.

Chain of human Peripheral-type Benzodiazepine Receptor (PBR), TSPO (gene 706) (P30536 whole entry, looked up): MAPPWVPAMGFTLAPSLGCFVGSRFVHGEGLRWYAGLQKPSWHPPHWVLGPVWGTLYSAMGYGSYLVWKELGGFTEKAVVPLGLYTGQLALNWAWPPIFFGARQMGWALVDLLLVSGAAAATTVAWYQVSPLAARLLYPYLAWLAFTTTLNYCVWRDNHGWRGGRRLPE

The assay concerns the target human Peripheral-type Benzodiazepine Receptor (PBR), TSPO (gene 706) (UniProt P30536). In words: NVS_MP_hPBR: NovaScreen (NVS) Membrane Protein Assay for human Peripheral-type Benzodiazepine Receptor (PBR) (AID 2283331). On the procedure: NVS_MP_hPBR is a biochemical, single-readout assay that uses extracted gene-proteins from Human colonic cell membranes in a tissue-based cell-free assay. Measurements were taken 1 hour after chemical dosing in a 48-well plate.NVS_MP_hPBR is one of one assay component(s) measured or calculated from the NVS_MP_hPBR assay. It is designed to make measurements of radioligand binding, a form of binding reporter, as detected with scintillation counting signals by Filter-based radiodetection technology.Data from the assay component NVS_MP_hPBR was analyzed into 1 assay endpoint. This assay endpoint, NVS_MP_hPBR, was analyzed in the positive analysis fitting direction relative to DMSO as the negative control and baseline of activity. Using a type of binding reporter, loss-of-signal activity can be used to understand changes in the binding as they relate to the gene TSPO. Furthermore, this assay endpoint can be referred to as a primary readout, because the performed assay has only produced 1 assay endpoint. To generalize the intended target to other relatable targets, this assay endpoint is annotated to the transporter intended target family, where the subfamily is cholesterol transporter.
Binding assays used specific radioligands (tritiated, iodinated) with non-radioactive competitive displacement ligands in agonist or antagonist protocols (as indicated) and various reference compounds and inhibitors to titrate specific binding to receptors and transporters. Most enzyme assays (CYPs, kinases, phosphatases, proteases, HDACs) used recombinant protein and specific substrates (fluorescence mostly, some colorimetric and radioactive) and inhibitors, followed by a biochemical separation of substrate and product. All assays for the biochemical HTS were initially run in duplicate at a single concentration (10 uM for CYP450 assays and 25 uM for all others). […] Each assay was run with positive and negative controls, and concurrent controls on every plate. The follow-up (secondary) screen tested active chemical-pairs in concentration series, as well as a few additional assays not tested in the primary screen, some selected negative inactives, and several cases re-run in the concentration series for confirmatory purposes.
By AC50 is commonly meant the concentration giving half of the maximal activity seen. Consider `Cc1oc(-c2ccccc2)nc1CCOc1ccc(C[C@H](Nc2ccccc2C(=O)c2ccccc2)C(=O)O)cc1`, for which the AC50 is 6.36 µM (active).

For `NC(=O)N1C(=O)C(C(=O)c2cc(Cl)cs2)c2cc(F)c(Cl)cc21` (stereo unspecified), the AC50 is 0.951 µM (active).

On to `CC[C@H](c1ccc(O)cc1)[C@@H](CC)c1ccc(O)cc1`, for which the AC50 is 795 nM (active) [middle of 4 runs].

With `CC1=C(/C=C/C(C)=C/C=C/C(C)=C/C(=O)O)C(C)(C)CCC1`, the concentration at half-maximal activity (AC50) was 18.1 µM (active).

In the case of `CCCOC(=O)c1ccc(O)cc1`, the result was inactive.

`CCN(CC)CCNc1ccc(CNC=O)c2sc3ccc(OC)cc3c(=O)c12`: the AC50 is 8.04 µM (active).

`c1ccc2cc3c(ccc4ccccc43)cc2c1`: the AC50 is 3.45 µM (active) and 5.17 µM (active) and 12.5 µM (active).

Regarding `CCC(=C(c1ccc(O)cc1)c1ccc(OCCN(C)C)cc1)c1ccccc1`, the outcome was inactive.

Take `NC(=O)N(O)[C@@H]1C=C[C@H](Oc2cccc(Oc3ccc(F)cc3)c2)C1`: the AC50 was 28.5 µM (active).

In the case of `CCc1ccc(CCOc2ccc(CC3SC(=O)NC3=O)cc2)nc1` (stereo unspecified), the AC50 is 12.1 µM (active).

As for `O=C(O)Cc1cc(I)c(Oc2cc(I)c(O)c(I)c2)c(I)c1`, the outcome was inactive.
